# What was measured:
# Details in all cases: concentration: 1 μM, replicates: in singlicate; n = 1
# SNARK = test system: T1, SNARK
# T1 construct: gene NUAK2
# SNRK = test system: SNRK
# SRC = test system: SRC
# SRMS = test system: SRMS
# SRPK1 = test system: SRPK1
# SRPK2 = test system: SRPK2
# SRPK3 = test system: SRPK3
# STK16 = test system: STK16
# STK33 = test system: STK33
# STK35 = test system: STK35
# STK36 = test system: STK36
# STK39 = test system: STK39
# SYK = test system: SYK
# SgK110 = test system: SgK110
# TAK1 = test system: T2, TAK1
# T2 construct: gene MAP3K7
# TAOK1 = test system: TAOK1
# TAOK2 = test system: TAOK2
# TAOK3 = test system: TAOK3
# TBK1 = test system: TBK1
# TEC = test system: TEC
# 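Further: KINOMEscan kinase panel screen.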
SMILES,%Inh (SNARK) [%],%Inh (SNRK) [%],%Inh (SRC) [%],%Inh (SRMS) [%],%Inh (SRPK1) [%],%Inh (SRPK2) [%],%Inh (SRPK3) [%],%Inh (STK16) [%],%Inh (STK33) [%],%Inh (STK35) [%],%Inh (STK36) [%],%Inh (STK39) [%],%Inh (SYK) [%],%Inh (SgK110) [%],%Inh (TAK1) [%],%Inh (TAOK1) [%],%Inh (TAOK2) [%],%Inh (TAOK3) [%],%Inh (TBK1) [%],%Inh (TEC) [%]
Cc1ccc(F)c(C(=O)Nc2cccc(-c3nn4ccccc4c3-c3ccnc(Nc4cccc(F)c4)n3)c2)c1F [GSK361061],11,0,25,44,15,0,25,5,4,33,99.1,18,45,0,0,33,18,41,29,75
CN1CCN(Cc2cccc(-c3ccc4c(Nc5ccc(Oc6ccccc6)cc5)ccnc4c3)c2)CC1 [GW578342],0,0,34,97.1,69,20,0,2,13,70,0,6,0,6,13,0,0,0,16,70
Cc1cccc(Nc2nc(N[C@H]3CCNC3)ncc2C(N)=O)c1.Cl [GSK2197149],34,0,85,0,72,0,76,12,40,1,10,9,81,0,90,39,0,5,18,0
FC(F)(F)c1ccc(/C=C/c2cncnc2Nc2ccc3[nH]c(Cc4ccccc4)nc3c2)cc1 [GW709199],45,0,1,0,21,56,2,0,0,0,0,0,10,9,0,0,0,0,36,14
COCCOCCOc1cc2ncc3c4ccc(C#N)cc4[nH]c3c2cc1OC,83,17,14,0,50,24,27,11,24,18,22,0,5,0,88,0,12,0,89,0
CN(C)S(=O)(=O)c1cc(-c2ccc3nccc(-c4cccc(S(N)(=O)=O)c4)c3c2)cnc1N [GSK1669921],22,12,0,0,13,0,19,45,3,8,0,0,0,0,0,18,0,7,2,12
O=C(NC1CCN(c2ccnc(Nc3ccc(F)cc3)n2)C1)c1cc2ccccc2s1 (centres unmarked) [GSK1379716],0,0,1,0,31,37,4,15,0,6,0,4,42,0,0,0,0,0,20,16
Fc1ccc(-c2ncn(C3CCNCC3)c2-c2ccnc(Oc3ccc(-c4ccccc4)cc3)n2)cc1 [SB-245391],16,23,11,3,5,0,5,14,21,0,8,14,0,0,42,28,6,20,8,5
COc1cc2c(cc1OCCN1CCNCC1)ncc1c3ccc(C#N)cc3[nH]c21,94.6,12,0,19,36,0,42,9,19,0,6,33,0,0,95.1,0,4,2,81,0
O=C(Nc1cccc(Oc2ccc3nc(NC(=O)C4CC4)cn3n2)c1)c1ccccc1C(F)(F)F,0,0,5,0,59,14,48,17,0,3,4,11,0,0,0,0,34,0,39,5
CCS(=O)(=O)c1ccc(OC)c(Nc2nccc(-c3c(-c4cccc(NC(=O)c5c(F)cccc5F)c4)nn4ncccc34)n2)c1 [GSK326180],0,0,0,99.3,24,0,0,25,7,0,99.7,16,4,0,0,0,0,0,21,4
CSc1cccc2c(-c3ccncn3)c(-c3ccc(F)cc3)nn12 [GW514786],0,0,1,0,0,0,100,3,0,0,38,10,42,0,9,0,0,0,8,0
NCCCC(NC(=O)c1cc(Br)c(-c2ccnc3[nH]ccc23)s1)c1ccccc1.O=C(O)C(F)(F)F.O=C(O)C(F)(F)F (centres unmarked) [GSK1287544],88,6,0,0,70,12,57,60,91.5,0,0,0,0,58,0,34,0,0,0,0
O=C(Nc1cccc(-c2nn3ncccc3c2-c2ccnc(Nc3ccccc3)n2)c1)c1c(F)cccc1F [GSK198271],32,45,62,94.9,32,0,0,7,0,79,100,0,37,0,0,90,93.2,97.3,0,95.4
CCn1c(-c2nonc2N)nc2c(C#CC(C)(C)O)nc(OC[C@H](N)c3ccccc3)cc21 [GSK943949],92.8,0,1,4,41,0,24,9,0,0,0,5,2,0,18,64,27,3,0,0
CNC(=O)c1ccccc1Nc1nc(Nc2ccc(N3CCOCC3)cc2)ncc1Cl.Cl [GSK1576028],99.2,0,100,67,98.1,35,78,99.2,98.6,50,85,54,87,90.5,96.1,98.8,83,94.2,93.1,99
Nc1ncnc2c1nc(-c1ccccc1)n2-c1ccccc1 [SKF-97293],24,18,10,24,0,5,9,0,16,0,7,0,6,0,35,38,6,25,24,8
COc1cc(Nc2nccc(N3CCC(NC(=O)c4cc5ccccc5s4)C3)n2)cc(OC)c1OC (centres unmarked) [GSK1379760],20,0,21,8,61,0,22,10,0,9,32,0,52,0,12,0,0,0,3,10
Cc1occc1-c1ncc(OC[C@@H](N)Cc2c[nH]c3ccccc23)cc1-c1ccc2[nH]nc(C)c2c1.O=C(O)C(F)(F)F [GSK682037],60,0,65,0,54,0,70,0,86,69,0,15,0,0,97.9,97.7,36,83,0,0

SMILES,%Inh (SNARK) [%],%Inh (SNRK) [%],%Inh (SRC) [%],%Inh (SRMS) [%],%Inh (SRPK1) [%],%Inh (SRPK2) [%],%Inh (SRPK3) [%],%Inh (STK16) [%],%Inh (STK33) [%],%Inh (STK35) [%],%Inh (STK36) [%],%Inh (STK39) [%],%Inh (SYK) [%],%Inh (SgK110) [%],%Inh (TAK1) [%],%Inh (TAOK1) [%],%Inh (TAOK2) [%],%Inh (TAOK3) [%],%Inh (TBK1) [%],%Inh (TEC) [%]
Cn1cc(-c2ccc3c(c2)CCN3C(=O)Cc2cccc(Cl)c2)c2c(N)ncnc21 [GSK2606590],18,0,21,0,0,0,11,11,0,0,0,9,38,0,42,0,0,0,27,4
COc1ccc(Nc2nccc(NCCNC(=O)c3cc4ccccc4s3)n2)cc1 [GSK1379896],0,2,9,0,32,0,3,13,0,0,0,3,2,24,0,0,0,0,2,0
Cc1ccc(C(=O)N2CC[C@@H](O)C2)cc1-n1c(C)cc(OCc2ccc(F)cc2F)c(Br)c1=O,0,0,97.7,0,0,0,0,19,2,0,0,0,7,0,0,31,57,0,1,0
CN(c1ccc(NC(=O)Nc2cc(C(F)(F)F)ccc2F)cc1)c1ccnc(Nc2ccc(S(N)(=O)=O)cc2)n1 [GW809893],0,5,99.7,0,18,0,20,12,81,10,0,0,91.9,0,60,53,86,79,29,0
Cl.Cl.NCC(C(=O)Nc1cc(Br)c(-c2ccnc3[nH]ccc23)s1)c1ccccc1 (centres unmarked) [GSK1269851],0,0,0,0,73,59,90.7,13,52,0,0,44,7,0,0,0,0,0,7,11
COC(=O)Nc1nc2ccc(Oc3ccc(NC(=O)Nc4cc(C(F)(F)F)ccc4F)cc3)cc2n1C.Cl [GW692089],17,0,0,0,26,57,5,0,30,0,22,0,52,0,38,0,0,0,0,0
CCn1c(-c2nonc2N)nc2c(C#CC(C)(C)O)ncc(OCCCCN)c21.O=C(O)C(F)(F)F.O=C(O)C(F)(F)F [GSK507274],94.7,19,0,0,0,42,18,0,0,0,0,11,4,0,0,40,8,0,31,0
O=C(Nc1cccc(-c2nn3ccccc3c2-c2ccnc(Nc3cccc(C(F)(F)F)c3)n2)c1)c1c(F)cccc1F [GSK292658],9,15,15,22,12,0,17,0,4,20,97.8,0,37,68,0,27,3,30,8,83
COc1cc(Nc2nccc(-c3c(-c4cccc(NC(=O)c5c(F)cccc5F)c4)nn4ncccc34)n2)cc(OC)c1OC [GSK327238],95.2,0,99.9,98.5,38,0,0,67,22,96.9,100,13,74,69,15,58,39,63,12,95.2
Nc1ncc(-c2cccnc2)c2scc(-c3ccc4c(c3)CCN4C(=O)Cc3ccccc3)c12 [GSK683281],4,1,37,8,32,0,28,4,20,0,87,4,34,1,7,0,4,0,14,17
COc1cccc(NC(=O)NC2CCN(c3ccnc(Nc4cc(OC)c(OC)c(OC)c4)n3)C2)c1 (centres unmarked) [GSK1379763],33,0,10,0,61,0,0,77,0,3,0,0,28,0,0,0,0,0,38,5
COc1cccc(-c2ccc3c(NC(=O)C4CC4)n[nH]c3n2)c1 [SB-710903],0,0,0,0,10,50,0,26,0,0,0,17,19,0,0,30,4,0,13,0
Cl.Cl.NCC(NCc1ccc(-c2ccnc3[nH]ccc23)s1)c1ccccc1 (centres unmarked) [GSK1321565],93.5,0,0,0,68,83,77,49,76,0,0,5,23,8,44,26,0,0,8,0
CCCCc1nn2ncccc2c1-c1ccnc(Nc2ccc(N3CCN(C)CC3)cc2)n1 [GW684941],90.2,0,98.8,0,63,6,26,86,39,0,91.4,33,0,10,4,37,47,42,11,0
Cc1cccc(NC(=O)Nc2ccc(Oc3ncnc4ccn(C)c34)cc2)c1,0,0,0,0,11,0,0,0,0,0,0,0,0,0,0,0,20,0,6,0
COc1cc(Nc2nccc(N3CCC(NC(=O)Nc4cccc(C(C)=O)c4)C3)n2)cc(OC)c1OC (centres unmarked) [GSK1379753],21,0,10,0,50,0,0,83,0,0,30,0,28,0,0,0,0,0,28,0
O=C(O)C(F)(F)F.O=C(O)C(F)(F)F.O=c1[nH]ccc2nc(N[C@@H]3CCCNC3)nc(Nc3ccc(S(=O)(=O)N4CCOCC4)cc3)c12 [GSK2177277],99.6,72,96.7,0,100,65,95.2,99.3,98.6,98,26,90.6,93.1,95,99.9,99.8,82,99.5,90,38
COC(=O)Nc1nc2cc(Oc3ccc(NC(=O)Nc4cc(C(F)(F)F)ccc4F)cn3)ccc2[nH]1.Cl.Cl [GW681170],14,0,29,0,25,8,0,17,55,0,0,3,16,0,79,0,0,0,19,0
